USP28 inh: blocks human USP28 ubiquitin-rhodamine cleavage; AID 1645857; 47,000 tested, 3% active; purified USP28, Ub-rhodamine cleavage fluorescence, 30 min; inhibition, % at 25 µM
USP30 block: inhibitors of human USP30 deubiquitinase | Q70CQ3 | purified USP30, Ub-rhodamine cleavage fluorescence | inhibition, % at 25 µM | 47,000 tested, 5.3% active | AID 1645860
Target sequence (Q70CQ3 whole entry, looked up): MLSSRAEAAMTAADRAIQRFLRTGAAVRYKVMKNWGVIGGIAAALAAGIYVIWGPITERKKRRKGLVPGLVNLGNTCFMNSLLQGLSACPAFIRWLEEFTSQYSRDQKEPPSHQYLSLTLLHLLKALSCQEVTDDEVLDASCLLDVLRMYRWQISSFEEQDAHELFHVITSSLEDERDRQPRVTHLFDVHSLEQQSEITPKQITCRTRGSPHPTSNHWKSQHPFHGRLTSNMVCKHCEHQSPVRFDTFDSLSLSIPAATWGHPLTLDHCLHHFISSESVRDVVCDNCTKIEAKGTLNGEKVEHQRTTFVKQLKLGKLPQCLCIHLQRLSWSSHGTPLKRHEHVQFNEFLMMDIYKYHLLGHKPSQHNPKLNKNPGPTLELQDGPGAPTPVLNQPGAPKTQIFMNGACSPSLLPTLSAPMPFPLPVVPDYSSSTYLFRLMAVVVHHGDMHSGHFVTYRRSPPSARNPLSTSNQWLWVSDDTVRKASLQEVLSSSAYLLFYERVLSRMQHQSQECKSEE
USP8 block: inhibitors of human USP8 deubiquitinase; P40818; purified USP8, Ub-rhodamine cleavage fluorescence, 30 min; inhibition, % at 20 µM; 47,000 tested, 4.2% active; AID 1645853
USP17 block: blocks human USP17 ubiquitin-rhodamine cleavage | AID 1645855 | A8MUK1 | purified USP17, Ub-rhodamine cleavage fluorescence, 3 h | 47,000 tested, 6.5% active | inhibition, % at 50 µM
* marks the source's active call; other numbers are inactive results; i = inactive; . = no result given. Only some compounds are listed: those with a hit (about 13% of all), similar ones and a draw of the others. Cut-off read from the data, not from the text of the source: active = inhibition above about 30%; inactive = the rest.

SMILES	USP28 inh	USP30 block	USP8 block	USP17 block
O=C(Nc1ccccc1Cl)c1ccn(COc2ccccc2F)n1	29.0	56.8*	34.5*	66.4*
COc1ccc(-c2nc(-c3cc4cc(OC)ccc4[nH]c3=O)no2)cc1	-30.7	-115.8	34.6*	-6.6
COc1ccccc1NC(=O)COC(=O)c1cc2cc(Br)ccc2o1	-26.8	-78.5	-10.1	-23.4
COc1cc2c(=O)n(Cc3ccccc3)c(=O)n(CC(=O)N3CCCc4ccccc43)c2cc1OC	8.8	33.8*	20.4	24.7
O=C(NCCc1c[nH]c2ccccc12)c1noc2c1CCc1sccc1-2	22.4	-55.1	9.0	31.9*
CN(C)S(=O)(=O)c1cccc(NC(=O)c2cc(F)cc(F)c2)c1	18.9	24.5	16.5	12.6
c1cncc(-c2nc(Nc3ccc4c(c3)OCCCO4)c3ccccc3n2)c1	6.1	-13.6	0.9	40.1*
O=c1[nH]c(=O)n(Cc2ccccc2)c2c1CN(C1CCCC1)CN2	5.8	10.7	16.3	15.1
Cc1oc(CNC(=O)Cc2ccc(Cl)cc2)nc1C(=O)N1CCCC1	-6.5	-21.3	-141.3	-25.6
O=C(/C=C/c1ccccc1)Nc1cc(S(=O)(=O)Nc2cccc(Cl)c2)ccc1Cl	6.8	-11.8	-9.7	6.0
Cc1ccc(NCc2cc3c(-c4cccc(F)c4)nn(-c4ccccc4)c3[nH]c2=O)cc1C	-77.5	-348.9	36.8*	-88.2
O=C(CN(c1cc(C(F)(F)F)ccc1Cl)S(=O)(=O)c1ccccc1)NCc1ccco1	8.5	1.4	32.0*	4.4
COc1cccc2cc(-c3csc(N)n3)oc12	18.2	-22.3	-18.6	-10.4
O=C(Cc1nnc(-c2cnccn2)o1)NCc1cccc(Cl)c1	-2.0	-4.7	-7.0	-4.9
Clc1cccc(-c2noc3ncnc(NCc4ccco4)c23)c1	24.3	36.5*	17.6	17.9
CC(=O)CCC(c1cc(C)ccc1O)C(C)C (stereo unspecified)	3.9	11.8	4.6	1.8
O=C(CCn1c(=O)[nH]c2ccccc2c1=O)N1CCN(c2ccc(F)cc2)CC1	-8.8	-14.7	-12.7	-12.1
O=C(Nc1ccc(Cl)cc1Cl)c1ccn(COc2ccccc2F)n1	17.6	44.9*	20.2	35.7*
COc1ccc(-c2cc(C(=O)NC3CCCc4ccccc43)[nH]n2)cc1 (stereo unspecified)	27.7	24.6	17.2	.
COc1ccc(CN2C[C@@]34CN(C(=O)c5ccccn5)C[C@@H](C[C@@H]3S2(=O)=O)O4)cc1	14.9	22.3	23.5	14.9
O=C(Nc1ccc2c(c1)OCCO2)C1CCN(C(=O)c2ccccc2)CC1	76.2*	20.8	0.3	12.7
COc1ccccc1C(=O)Nc1ccc(-c2nc3ccccc3o2)c(O)c1	15.3	14.8	37.3*	14.3
O=C(Nc1ccc2c(c1)OCO2)C1CCN(C(=O)c2ccc3n[nH]nc3c2)CC1	45.0*	-13.1	35.6*	26.0
CC1Oc2ccccc2N(Cc2nc(-c3ccccc3)no2)C1=O (stereo unspecified)	6.8	2.9	-0.6	39.7*
COc1ccc(N2CCN(C3=NC(CC(=O)Nc4ccccc4)C(=O)N3)CC2)cc1 (stereo unspecified)	15.3	24.6	36.4*	36.1*
SMILES	USP28 inh	USP30 block	USP8 block	USP17 block
COc1cccc(Cn2nc3n(CC(C)C)c(=O)c4ccc(C(=O)NCC(C)C)cc4n3c2=O)c1	29.2	64.9*	8.7	39.3*
Fc1ccccc1-c1nc(-c2ccncc2)ncc1-c1nnnn1-c1ccccc1	0.9	11.4	10.2	4.1
NC(=O)CSc1nc2ccccc2c(=O)n1CC1CCCO1 (stereo unspecified)	1.3	17.8	19.3	17.2
O=C1C(NS(=O)(=O)Cc2ccc(Cl)cc2)CCN1c1ccccc1 (stereo unspecified)	8.0	15.7	31.4*	17.8
O=C(CCc1nnc2n(Cc3ccccc3)c(=O)c3ccccc3n12)N1CCN(c2ccccn2)CC1	26.2	60.1*	16.9	34.8*
CC[C@@H](C)[C@H](NC(=O)Cc1c(C)c2cc(Cl)c(O)cc2oc1=O)C(=O)O	7.6	3.3	-2.3	6.1
